The sample as a whole holds a higher share of hits than the screen did.
TDP-43 tox inh: rescues yeast from TDP-43 toxicity. yeast TDP-43 toxicity rescue, BacTiter-Glo growth, 24 h. Potency, µM (top dose mostly 46.1 µM), usual class: activators. 45,000 tested, 0.45% active. AID 1347073; active = well fitted activation curve with a large enough effect; also: 0% is about no effect; nearly all actives have a fitted effect of over 55% in size
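TDP-43-expressing yeast, pregrown in raffinose, seeded at OD600 0.02 in galactose medium with compound for 24 hr at 30 deg C. Growth read by BacTiter-Glo luminescence, so rescue of toxicity appears as activation.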
The depositor's hits bear a star; i = inactive. Potency is read from the fitted curve at half-maximal effect.

SMILES	TDP-43 tox inh
COc1ccc(-c2csc3ncnc(N4CCN(CCO)CC4)c23)cc1	i
CCCCn1nc(NC(=O)c2cccc(Cl)c2)c2cc3cccc(C)c3nc21	i
COC(=O)Oc1ccc(/C=C/C(=O)OC(C)C)cc1OC(=O)OC	14µM*
Cc1cc(C)c(C#N)c(SCC(O)COc2ccc(Br)cc2)n1 (configuration not stated)	13µM*
COc1cc2c(cc1OC)CN(C(=O)Nc1ccccc1)CC2	i
CC(=O)c1cccc(-c2ccnc3c2CC(C(=O)Nc2cccc(OC(F)(F)F)c2)O3)c1 (configuration not stated)	22µM*
Cc1ccc(-n2nnnc2SCC(=O)NNC(=O)c2ccc([N+](=O)[O-])cc2)cc1	i
CC1CN(C(=O)C(Sc2ccccc2)c2ccccc2)CC(C)O1 (configuration not stated)	i
CN(CC(=O)Nc1ncn[nH]1)S(=O)(=O)c1ccc(Cl)cc1	i
Cc1ccc(N(CC(=O)NC2CCCC2)C(=O)c2nsc(Cl)c2Cl)cc1	i
Nc1c(O)ccc2c1C(=O)c1ccccc1C2=O	i
CCc1noc(C)c1C(=O)N1CCCC(N2CCN(c3cccc(Cl)c3)CC2)C1 (configuration not stated)	i
Cc1ccc(C)c(CN2C(=O)c3ccccc3S(=O)(=O)c3ccc(C(=O)N4CCc5ccccc54)cc32)c1	i
O=C(NCc1ccc(F)c(F)c1)c1cccc2c(-c3cccnc3)coc12	10µM*
O=C(Oc1ccnc2cc(Cl)ccc12)N1CCCCCC1	3.2µM*
Cc1cccc(C2c3[nH]c4ccccc4c3CCN2C(=O)Cc2n[nH]c(C)n2)n1 (configuration not stated)	i
C=CCN(c1ccccc1)S(=O)(=O)c1cccc(C(=O)NCc2ccco2)c1	i
Cn1c(CN2CCN(S(C)(=O)=O)CC2)nc2cc([N+](=O)[O-])ccc21	i
Cc1c(/C=N\NC(=O)C2COc3ccccc3O2)c2ccccc2n1C (configuration not stated)	i
CCc1nc2c(OCCOC)cccn2c1N(C)C(=O)Nc1ccccc1OC	i
O=C(NCc1cccc(Cl)c1)c1ccc(-c2cccnc2)c2ccoc12	14µM*
CC(C)n1cc(C(=O)N2CCCC(N3CCN(c4cccc(Cl)c4)CC3)C2)cn1 (configuration not stated)	i
Cc1cnnn1-c1ccc([N+](=O)[O-])cc1	i
C=CCNC(=O)Nc1ccc2nc(C)sc2c1	i
Cc1cccc(N(CC(=O)NCc2ccco2)C(=O)CCC(=O)Nc2nccs2)c1C	i
SMILES	TDP-43 tox inh
O=C(CN1CCN(S(=O)(=O)c2ccccc2F)CC1)N1CCc2ccccc2C1	i
CCOc1ccc(CNC(=O)C2CCN(c3nnc(-n4c(C)ccc4C)s3)CC2)cc1	i
CC(Sc1nncs1)C(=O)Nc1ccc(Cl)cn1 (configuration not stated)	i
O=S(=O)(c1ccccc1)n1nc(-c2ccc(Cl)cc2)nc1NCc1ccccc1	i
COc1cc(/C=N/NC(=O)CN2CCOCC2)ccc1OCc1ccccc1	i
CN(C)CCCNc1cc(C(C)(C)C)nc2c(-c3ccccc3)cnn12	i
O=C(C1CCCN(S(=O)(=O)c2ccc(Cl)cc2)C1)N1CCCC1 (configuration not stated)	i
CC1CN(C(=O)N2c3ccccc3Sc3ccccc32)CC(C)O1 (configuration not stated)	13µM*
N/C(=N\OC(=O)c1cccc(Cl)c1)c1cccnc1	11µM*
Cc1ccc(-c2noc(CN(C)C(=O)c3ccoc3C)n2)cc1	i
Cc1c(C(=S)Nc2ccccc2)cnn1-c1ccc([N+](=O)[O-])cc1	i
O=C(Nc1cccc(C(F)(F)F)c1)Nc1cccs1	i
CC1(C(=O)Nc2cccc3ccccc23)CCN1C(=O)C1(c2ccccc2)CCCC1 (configuration not stated)	i
COc1cccc(N2CCN(C(=O)c3ccc(CS(=O)c4ccc(C)cc4)o3)CC2)c1 (configuration not stated)	i
CC1=C(C(=O)N2CCN(c3cccc(C)c3C)CC2)C2(CCCCC2)OC1=O	i
C=CCN=c1scc(-c2ccc(F)cc2)n1/N=C/c1ccccn1	11µM*
CCOC(=O)N1CCN(C(=O)c2ccccc2NC(=O)COc2ccccc2)CC1	i
O=C(CCN1CCN(c2ccccc2)CC1)N/N=C/c1ccccc1OC(F)F	i
CC(NC(=O)c1ccc(S(=O)(=O)N(C)C)cc1)c1ccc(-n2ccnc2)cc1 (configuration not stated)	i
Nn1c(=O)c2ccccc2n2c(SCc3ccccc3)nnc12	i
Cn1c(SCC(=O)Nc2ccccc2)nnc1C(F)(F)F	i
COc1ccc(CNC(=O)c2ccc(-c3ccc(F)c(F)c3)c3ccoc23)cc1OC	i
O=C(CN(Cc1ccco1)C(=O)CNS(=O)(=O)c1ccc(Cl)cc1)NCc1ccco1	i
CN1CCC(C)(C(=O)Nc2cccc3c2CCCC3)C1 (configuration not stated)	i
Clc1nc2ccccc2nc1-c1ccccc1	i

Compound activity deposited in PubChem BioAssay by National Center for Advancing Translational Sciences (NCATS).
